High-throughput results deposited in PubChem BioAssay by National Center for Advancing Translational Sciences (NCATS).
Only some compounds are listed: those with a hit (about 1.1% of all), similar ones and a draw of the others.
rTrxR1 inhibitor – blocks rat thioredoxin reductase 1. O89049. recombinant rTrxR1, NADPH fluorescence consumption, selenite substrate. Potency, µM (top dose mostly 114 µM), most hits filed as inhibitors. 390,000 compounds, 1% hits; note: nearly all actives have a fitted effect of over 65% in size
Target sequence (O89049 whole entry, looked up): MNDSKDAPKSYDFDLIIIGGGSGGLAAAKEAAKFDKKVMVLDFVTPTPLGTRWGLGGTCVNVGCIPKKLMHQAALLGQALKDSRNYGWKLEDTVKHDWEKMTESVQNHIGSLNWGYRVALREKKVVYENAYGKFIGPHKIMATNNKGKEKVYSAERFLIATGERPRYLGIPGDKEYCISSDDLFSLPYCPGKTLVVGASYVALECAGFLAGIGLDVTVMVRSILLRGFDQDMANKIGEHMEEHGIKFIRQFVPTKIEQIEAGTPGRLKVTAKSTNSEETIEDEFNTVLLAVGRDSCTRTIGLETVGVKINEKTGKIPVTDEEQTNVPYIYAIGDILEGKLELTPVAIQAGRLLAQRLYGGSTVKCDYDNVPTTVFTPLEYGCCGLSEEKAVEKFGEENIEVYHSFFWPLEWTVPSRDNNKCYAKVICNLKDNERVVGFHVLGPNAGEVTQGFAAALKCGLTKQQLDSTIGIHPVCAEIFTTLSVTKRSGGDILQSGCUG
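Rat TrxR1 (90 nM in the dispensed reagent) was pre-reduced with 400 uM NADPH for 5 min at room temperature, then incubated with compound for 15 min. After 400 uM selenite was added, NADPH fluorescence (Ex 340/Em 450 nm) was followed for 8 min.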
PI4K2A block – blocks human PI4K2A kinase activity. purified PI4K2A, ADP-Glo luminescence, 1 h; stronger effect = lower value. Q9BTU6. activity change, negative = inhibition, % at 76.9 µM. 420,000 compounds, 0.13% hits; in the data active = activity change below about -50%; inconclusive = mostly about -30% to -49%
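In this quantitative HTS, ADP production by PI4K2A was quantified luminescently after 1 h at ambient temperature; 100 microM adenosine served as plate-quality control.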
TrxR1 substrate – rat thioredoxin reductase 1 substrate activity. AID 588456. O89049. 390,000 compounds, 0.01% hits. Potency, µM (highest dose often 114 µM). purified TrxR1 substrate turnover, NADPH consumption readout; note: nearly all actives have a fitted effect of over 50% in size
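Rat TrxR1, dispensed at 90 nM, was prereduced with 400 uM NADPH (final) for 5 min at ~22 deg C, then incubated with compound 15 min before 400 uM selenite. A first-read NADPH fluorescence drop versus no-compound background flagged substrates.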
GALK inh – galactokinase (human) inhibition; Purified GALK, Kinase-Glo residual ATP luminescence; 270,000 compounds, 0.007% hits; P51570; Potency, µM (titrated, usually from 57.5 µM), most hits filed as inhibitors; AID 1868
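The enzyme phosphorylates galactose (100 uM) using ATP (35 uM); inhibition is detected as higher residual ATP, quantified by bioluminescence after 1 h reaction at room temperature, pH 8.0.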
Of the large screens only hits and unclear results are named; the others gave an inactive call. Unless noted, calls come from the whole dose curve; as a rule, active = well fitted curve in the direction sought with a large enough effect; inconclusive = small, poorly fitted or top-dose-only effect, or another doubt; inactive = no such curve, though single readings can be large; an effect the other way counts as inactive or inconclusive.

NC(=O)/C(=N\OC(=O)c1ccco1)c1nc(-c2ccc(Br)cc2)cs1	rTrxR1 inhibitor 7.1µM
CC1(C)CC(=O)C(CS(=O)(=O)c2ccccc2)=C(O)C1	rTrxR1 inhibitor 50µM
COc1ccc(OC)c(NC(=O)c2nc(S(=O)(=O)Cc3ccccc3)ncc2Cl)c1	rTrxR1 inhibitor 3.5µM
O=C(CCl)N1CCN2C(=O)c3ccccc3C12c1ccc(Cl)cc1 (stereo not given)	rTrxR1 inhibitor 5.01µM
CCN(CC(=O)Nc1cc(Cl)ccc1C)C(=O)CCOc1ccccc1C	rTrxR1 inhibitor 39.8µM
c1coc(-c2nc3cc4ccccc4cc3nc2-c2ccco2)c1	rTrxR1 inhibitor 4.47µM (no result: PI4K2A block, GALK inh)
CC(=O)NS(=O)(=O)c1ccc(NC(=O)/C=C/c2ccc(C)o2)cc1	rTrxR1 inhibitor 16µM
Cc1ccc(/C=C/C(=O)NCc2ccc(S(N)(=O)=O)cc2)o1	rTrxR1 inhibitor 16µM
O=S(=O)(c1ccc(Br)cc1Cl)N1CCN(CCO)CC1	none
CCCCOCCCNC(=O)C[C@@H]1C[C@]2(C(=O)OCC)CCC3=C2N(CCC3)C1=O	none (no result: rTrxR1 inhibitor, TrxR1 substrate, GALK inh)
CC(=O)N1CCc2cc(S(=O)(=O)CCC(=O)NCc3ccc(C)o3)ccc21	rTrxR1 inhibitor 50µM
Cc1ccc(/C=C/C(=O)Nc2ccc(N(C)C)cc2)o1	none
CC(C)Oc1ccc(CNC(=O)c2ccc3nc(C(C)C)oc3c2)cc1	none (no result: GALK inh)
COc1ccc(C(c2nnnn2C2CCCCC2)N2CCN(c3ccc(OC)cc3)CC2)cc1 (stereo not given)	none
C[C@@H](NC(=O)/C(C#N)=C/c1ccc(O)c(O)c1)c1ccccc1	TrxR1 substrate inconclusive (no result: GALK inh)
OC(C1=C/C(=C\c2ccncc2)c2ccccc21)c1ccncc1 (stereo not given)	none (no result: PI4K2A block, GALK inh)
CCNC(=O)NCCCOc1cccc(CN2CCCCC2)c1	none (no result: rTrxR1 inhibitor, TrxR1 substrate, GALK inh)
CCSc1nc(-c2ccco2)ccc1C#N	rTrxR1 inhibitor 7.9µM
CN(C)C(=O)/N=N/C(=O)N(C)C	none (no result: GALK inh)
O=C(OCn1ncc(Cl)c(Cl)c1=O)c1ccc(C(F)(F)F)cc1	rTrxR1 inhibitor 17.8µM
N#Cc1ccccc1NC(=O)C(=O)NCCc1csc(-c2ccc(C(F)(F)F)cc2)n1	none (no result: GALK inh)
COC(=O)c1nc(NC(=O)c2cc(OC)c(OC)c(OC)c2)n[nH]1	rTrxR1 inhibitor 39.8µM
COc1ccc(-n2ncc(C(=O)NCc3ccco3)c2C2CCN(C(=O)OC(C)(C)C)CC2)cc1	none (no result: GALK inh)
C[C@H]1CCC/C=C/C(=O)c2c(cc(O)c(Cl)c2O)CC(=O)O1	none (no result: rTrxR1 inhibitor, TrxR1 substrate, GALK inh)
CC(=O)Oc1ccc(N2C(=O)C3C4C=CC(C5CC45)C3C2=O)cc1[N+](=O)[O-] (stereo not given)	rTrxR1 inhibitor 45µM (no result: GALK inh)
COc1ccc(COC(=O)CCS(=O)(=O)c2ccc(C)cc2)cc1	none (no result: GALK inh)
COc1ccc(NC(=O)COc2cccc3c2OC(C)(C)C3)cc1OC	none (no result: GALK inh)
CCOC(=O)C1CCN(C(c2ccc(OCC)cc2)c2c(O)cc(C)n(CCOC)c2=O)CC1 (stereo not given)	rTrxR1 inhibitor 25.1µM (no result: GALK inh)
COc1ccc2[nH]c(C)c(C(=O)CN3CCN(C(=O)c4ccco4)CC3)c2c1	rTrxR1 inhibitor 28.2µM
C[C@@H](CN1CC(=O)NC(=O)C1)N1CC(=O)NC(=O)C1	none (no result: rTrxR1 inhibitor, TrxR1 substrate, GALK inh)
Cc1cc(S(=O)(=O)NCc2ccco2)c(C)cc1Cl	rTrxR1 inhibitor 71µM
O=C(OCC#CCSc1nnc(-c2cccc3ccccc23)o1)c1ccc(SC(F)(F)F)cc1	none (no result: rTrxR1 inhibitor, TrxR1 substrate, GALK inh)
O=C1CS(=O)(=O)N(Cc2cccc(F)c2)c2ccc(Br)cc21	rTrxR1 inhibitor 79.4µM (no result: GALK inh)
OC1(c2ccc(Cl)cc2)CCNCC1	none (no result: rTrxR1 inhibitor, TrxR1 substrate, GALK inh)
c1coc(-c2nc(-c3ccco3)c(-c3ccco3)nc2-c2ccco2)c1	rTrxR1 inhibitor 2.82µM, PI4K2A block inconclusive
COc1ccc(NC(=O)CC2C(=O)N(c3ccc(C)cc3)C(=O)N2Cc2cccnc2)cc1 (stereo not given)	none (no result: GALK inh)
CCN(CC)c1ccc(/C=C/c2ccncc2)cc1	rTrxR1 inhibitor inconclusive (no result: PI4K2A block, GALK inh)
CCCCC1C(=O)N(c2ccccc2)N(c2ccc(O)cc2)C1=O (stereo not given)	rTrxR1 inhibitor 7.9µM (no result: GALK inh)
O=C(/C=C/c1ccco1)NCC1CCCO1 (stereo not given)	rTrxR1 inhibitor 28µM
Cc1ccc(-n2ncc(Br)c(Br)c2=O)cc1	rTrxR1 inhibitor 10µM
Cc1ccccc1-c1cc(C(=O)NCc2cccc(Br)c2)nn1CC1CC(c2cccc([N+](=O)[O-])c2)=NO1 (stereo not given)	none (no result: GALK inh)
Cc1nnc(Sc2cc(NCCO)c([N+](=O)[O-])c3nonc23)s1	rTrxR1 inhibitor 0.316µM
CN=CC1=C(O)c2ccccc2C1=O	none
CCCCNC(=O)CCn1c(=O)c2cccn2c2cccnc21	none (no result: GALK inh)
O=C(CN(Cc1ccccc1)C(=O)CCl)c1cccc(Br)c1	rTrxR1 inhibitor 14.1µM (no result: GALK inh)
